# Source: PubChem
# The list is not random: actives were taken first. Their share in the collection is about 3.6%.
# TROY signal inh = blocks TROY-dependent signaling in reporter cells. Q293 LMP1-TROYcd NF-kB luciferase reporter, 4 h. inhibition, % at 10 µM. hit rate 0.98% among 360,000. AID 1347056;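 active = compounds whose plate-normalised and pattern-corrected inhibition of the luciferase reporter signal at the single screening dose is 50% or more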
# LGR2 antag = blocks bursicon-induced cAMP signaling via Drosophila LGR2 | inhibition, % at 9.99 µM | HEK293 LGR2, CRE-luciferase, bursicon-stimulated, 4 h | AID 720647 | hit rate 0.35% among 380,000;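 active = drop in luminescence signal, shown as inhibition above about 50% in the replicate tests, limit read from the data, passing the limit was not always enough; inconclusive = probably only some replicates passing the limit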;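 also: agonist challenge used bursicon conditioned medium at about half maximal strength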
# HSF-1 act = increases HSF-1 driven luciferase reporter signal; NIH3T3-HGL HSF-1 luciferase reporter, MG132, 8 h; 100% = twice DMSO control signal; activation, % at 9 µM; hit rate 1.7% among 300,000; AID 504408;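 active = mean replicate activation of at least 50% with a set share of replicates each reaching 50%; inconclusive = only one of those two conditions met; inactive = mean below 50% and too few replicates reaching it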
# EBV LMP1 NFkB = reduces LMP1-driven NF-kappaB luciferase signal. LMP1-induced NF-kappaB luciferase reporter cells, luminescence. inhibition, % at 12.5 µM. hit rate 0.69% among 350,000. AID 504558; in the data active = inhibition above about 41%; inconclusive = no clear call, values can overlap the other calls
# HSF1 inh = HSF1 inhibition. NIH3T3-HGL HSE-luciferase, MG132-induced, luminescence 8 h; active compounds read low. hit rate 0.77% among 300,000. activity change, negative = inhibition, % at 7.5 µM (by protocol). AID 2098;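 active = more than half of replicate wells show activity change below -50%, luminescence cut by over half; inconclusive = some wells, but at most half, below -50%; inactive = no replicate well below -50%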;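 also: luciferase reports HSF-1 transcriptional activity via heat shock element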
# TWEAK Fn14 block = TWEAK-Fn14 signaling inhibition | TWEAK-stimulated Fn14 reporter cells, luciferase luminescence, 8 h | inhibition, % at 10 µM | hit rate 2% among 360,000; in the data active = inhibition above about 50%
# Numbers stand for hits; - = inactive; ? = inconclusive; . = not tested or not shown.
SMILES,TROY signal inh,LGR2 antag,HSF-1 act,EBV LMP1 NFkB,HSF1 inh,TWEAK Fn14 block
COc1ccccc1OCc1cc(-c2ccccc2)no1,-,-,53,-,-,-
CS(=O)(=O)Nc1ccc(-c2cncc3nccn23)cc1,-,-,.,.,.,-
COc1ccc(-c2cc(C(F)(F)F)nc(S(=O)(=O)CCCC(=O)Nc3cc(C)on3)n2)cc1OC,52,90,223,-,-,96
CC(C)NC(=O)N(O)C1N(C(C)C)C(=O)N(Cc2ccc3c(c2)OCO3)C1(C)C (stereo unspecified),-,-,-,-,-,-
N#CCSc1n[nH]c2nc3c(c(=O)n12)C1(CCCCC1)Cc1ccccc1-3,50,-,-,-,-,-
Cc1ccc(S(=O)(=O)Nc2ccc3c(c2)C(=O)N([C@@H](C)CO)C[C@H](C)[C@@H](CN(C)C(=O)NC(C)C)OCCCC[C@@H](C)O3)cc1,.,-,.,.,.,.
CCCCCCC(=O)N(O)C1CC(=O)N(c2ccc(Cl)cc2)C1=O (stereo unspecified),-,-,-,-,-,-
COCOc1cc(O)c(C(=O)/C=C/c2ccccc2)c(OCOC)c1,-,-,155.1,-,-,70.5
CCC(=O)Nc1ccc(Cl)c(NC(=O)c2cccnc2)c1,-,.,-,-,-,-
CN1/C(=C/c2cccc[n+]2CCO)Sc2ccccc21,-,-,-,-,-,-
COc1ccccc1C(=O)NCc1ccc(-c2nc3ccccc3s2)cc1,-,-,-,-,-59,76
O=C(N/N=C/c1ccsc1)c1ccccn1,-,-,-,-,-,-
O=C(C[C@@H]1CC[C@H]2[C@@H](COC[C@H](O)CN2Cc2ccccc2)O1)NCCCN1CCOCC1,.,-,.,.,.,.
C/C(=C\C(=O)Nc1cscc1C)C(=O)O,-,-,74,-,-,-
CCOC(=O)/C=C(/C)N1N=C(c2ccc(OC)cc2)CC1c1cccc([N+](=O)[O-])c1 (stereo unspecified),-,-,59.2,-,-,-
COc1ccc(S(=O)(=O)N2CC3(CN(Cc4ccccc4OC)[C@@H](CO)c4[nH]c5cc(OC)ccc5c43)C2)cc1,.,-,.,.,.,.
COCCn1c(SCc2nc3ccccc3c(=O)[nH]2)nc2ccccc2c1=O,-,-,-,-,-,-
CC(C)Cn1c(N)c(C(=O)COC(=O)CC23CC4CC(CC(C4)C2)C3)c(=O)n(C)c1=O,59,.,-,-,-,73
O=C(Cc1nc2ccccc2[nH]1)c1ccc(Br)cc1,-,-,101.3,-,-,-
CC(O)CNCCNCc1c(OCc2ccccc2)ccc2ccccc12 (stereo unspecified),-,.,-,-,-,-
C[C@@H]1CCCCO[C@H](CN(C)C(=O)Cc2ccccc2)[C@H](C)CN([C@@H](C)CO)C(=O)c2cc(NC(=O)C3CCCCC3)ccc2O1,.,-,.,.,.,.
CCOC(=O)c1c(NC(=O)COc2cccc3c2CCN(C)C3=O)sc2c1CCC2,-,-,-,-,-,73.5
COCC#Cc1ccc2c(c1)O[C@@H](CN(C)S(=O)(=O)c1ccc(F)cc1)[C@@H](C)CN([C@H](C)CO)S2(=O)=O,.,-,.,.,.,.
CSc1ncc(Cl)c(C(=O)Nc2cccc(C)c2)n1,-,-,.,-,.,-
CCOc1ccc(NC(=O)CCCc2cc(-c3ccc(OCC)cc3)on2)cc1,-,.,-,-,-,-
SMILES,TROY signal inh,LGR2 antag,HSF-1 act,EBV LMP1 NFkB,HSF1 inh,TWEAK Fn14 block
Cc1sc2ncnc(Sc3nnnn3-c3ccccc3)c2c1C,67,66,-,-,-,101
COCCNC(=O)C[C@H]1C[C@@H]2c3cc(NS(=O)(=O)c4ccccc4)ccc3O[C@@H]2[C@@H](CO)O1,.,-,.,.,.,.
O=C1c2cccc3c(O)ccc(c23)C(=O)N1c1ccc(Cl)cc1,-,-,-,60,-,-
C/C=C/c1ccc2c(c1)O[C@@H](CN(C)C(=O)Nc1ccc(C(F)(F)F)cc1)[C@@H](C)CN([C@@H](C)CO)S2(=O)=O,.,-,.,.,.,.
CC[C@@]1(O)C(=O)OCc2c1cc1n(c2=O)Cc2cc3c(N)cccc3nc2-1,63,.,50,83,-,70
Cc1cccc2sc(NNC(=O)c3cc(-c4cccs4)nc4ccccc34)nc12,-,.,-,-,-,87.8
C/C(=N\NC(=O)c1cccc2ccccc12)c1ccccn1,-,-,-,-,-,101.5
C[C@@H]1CN([C@H](C)CO)S(=O)(=O)c2ccc(C#Cc3ccc(F)cc3)cc2O[C@@H]1CN(C)C(=O)c1ccccn1,.,-,.,.,.,.
OC[C@@H]1[C@@H](c2ccc(Cl)cc2)C(c2cccc(Cl)c2)=NN1c1ccccc1,-,-,.,-,.,62.1
O=C(/C=C/c1ccncc1)c1ccc2c(c1)OCCO2,-,89,-,-,-,-
CN(C)c1ccc(N=Nc2cccc3ccoc23)cc1,-,-,-,-,-,-
COc1ccc(S(=O)(=O)n2nc(OC(=O)c3ccc(C)cc3)cc2N)cc1,59,.,-,-,-,-
Cc1cc(C)c2[nH]c(=O)c(CN(CC3CCCO3)S(=O)(=O)c3ccc4c(c3)OCCO4)cc2c1 (stereo unspecified),-,-,59,-,-,-
CCCc1cn(CC[C@@H]2CC[C@H](NC(=O)Cc3cccnc3)[C@@H](CO)O2)nn1,.,-,.,.,.,.
Cc1ccc(/C=C2/C(=O)ON=C2c2ccccc2)o1,-,-,86.1,-,-,-
O=C1c2cccc3c(N4CCCCC4)ccc(c23)C(=O)N1CCO,-,.,109.1,-,-,-
Brc1cccc(-c2nnc(SCc3nc4ccccc4[nH]3)o2)c1,-,.,-,-,-,-
CC1C(=O)C(C)C(c2ccco2)NC1c1ccco1 (stereo unspecified),-,.,-,-,-64,-
CCOC(=O)c1ccc(NC(=O)CSc2nc(C)cc(=O)[nH]2)cc1,-,.,-,-,-,-
O=[N+]([O-])c1ccc(N/N=C\c2cccn2-c2ccccc2)nc1,-,-,-,-,-,51.8
Fc1cccc(/C=N/NC(=S)Nc2ccccc2Cl)c1,-,-,87.2,-,-,-
Cc1c(NC(=O)COC(=O)c2ccc(O)cc2)c(=O)n(-c2ccccc2)n1C,-,-,.,-,.,-
CCOC(=O)c1cnc2ccc(C(=O)OC)cc2c1Nc1ccc(C(=O)O)cc1,-,-,-,-,-,-
CC(C)NC(=O)N1[C@@H]2CN(C(=O)Nc3ccccc3)c3ccccc3[C@@H]2[C@@H]1CO,.,-,.,.,.,.
O=C(N/N=C/C=C/c1ccccc1)c1cccs1,-,-,?,-,-,-
